# Where “and” joins values, the source holds several entries; their conditions need not be identical. Identical values can stand only once. Results filed as inconclusive are left out. A call without a number means that no potency is given here. Some structures have more than one record in an assay (separate samples or runs), and their calls can disagree. Calls of active or inactive are those of the source. Calls come from the whole dose curve; as a rule, active = well fitted curve in the direction sought with a large enough effect in the repeat runs; inconclusive = weak or mixed curves; inactive = no such curve, though single readings can be large; an effect the other way counts as inactive or inconclusive.
# What was measured:
# [1] = A CellTox Green Cytotoxicity Assay to monitor cytotoxicity in HEK293 cells - 32 hour (AID 1224881); note: nearly all actives have a fitted effect of over 40% in size; note: potency is the fitted concentration of half-maximal effect
# In short: (§1)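 Real-time, in one plate: 600 HEK293 cells/well with dead-cell DNA dye, pinned compound after 5 h, 37 C incubation over 40 h; viable cells give no appreciable fluorescence.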
# [2] = A CellTox Green Cytotoxicity Assay to monitor cytotoxicity in HepG2 cells - 0 hour (AID 1224882); note: nearly all actives have a fitted effect of over 35% in size; note: potency is the fitted concentration of half-maximal effect
# In short: (§2)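 Cytotoxicity was tracked as dead-cell DNA fluorescence in HepG2 cells treated with test compounds at 37 C; each time-point value comes from one kinetic series spanning 0, 8, 16, 24, 32 and 40 h.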
# [3] = A CellTox Green Cytotoxicity Assay to monitor cytotoxicity in HepG2 cells - 32 hour (AID 1224883); note: nearly all actives have a fitted effect of over 50% in size; note: potency is the fitted concentration of half-maximal effect
# In short: as §2
# [4] = A CellTox Green Cytotoxicity Assay to monitor cytotoxicity in HEK293 cells - 8 hour (AID 1224884); note: nearly all actives have a fitted effect of over 35% in size; note: potency is the fitted concentration of half-maximal effect
# In short: as §1
# [5] = qHTS RealTime-Glo MT Cell Viability Assay in HepG2 cells - 16 hour (AID 1224885); note: nearly all actives have a fitted effect of over 50% in size; note: potency is the fitted concentration of half-maximal effect
# In short: (§3)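 Luminescence read-out: viable HepG2 cells reduce a prosubstrate to a NanoLuc substrate, giving a signal proportional to live cell number. Reads taken at 0, 8, 16, 24, 32 and 40 h of compound exposure at 37 C.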
# [6] = qHTS RealTime-Glo MT Cell Viability Assay in HEK293 cells - 24 hour (AID 1224886); note: nearly all actives have a fitted effect of over 50% in size; note: potency is the fitted concentration of half-maximal effect
# In short: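 Nonlytic real-time viability readout: viable cells convert prosubstrate to NanoLuc substrate, giving luminescence proportional to live cell number. HEK293, 600 cells/well, compound added after 5 h, continuous culture at 37 C.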
# [7] = qHTS RealTime-Glo MT Cell Viability Assay in HEK293 cells - 8 hour (AID 1224887); note: nearly all actives have a fitted effect of over 50% in size; note: potency is the fitted concentration of half-maximal effect
# In short: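 Kinetic, non-lysing viability readout. Seed HEK293 (600/well) with reagent, incubate 5 h at 37 C/5% CO2, pin 23 nL compound in DMSO, incubate at 37 C, read luminescence at 0, 8, 16, 24, 32, 40 h.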
# [8] = A CellTox Green Cytotoxicity Assay to monitor cytotoxicity in HEK293 cells - 16 hour (AID 1224888); note: nearly all actives have a fitted effect of over 35% in size
# In short: as §1
# [9] = qHTS RealTime-Glo MT Cell Viability Assay in HepG2 cells - 0 hour (AID 1224889); note: nearly all actives have a fitted effect of over 50% in size; note: potency is the fitted concentration of half-maximal effect
# In short: as §3
# [10] = A CellTox Green Cytotoxicity Assay to monitor cytotoxicity in HepG2 cells - 8 hour (AID 1224890); note: nearly all actives have a fitted effect of over 45% in size; note: potency is the fitted concentration of half-maximal effect
# In short: as §2
SMILES,Potency [1],Potency [2],Potency [3],Potency [4],Potency [5],Potency [6],Potency [7],Potency [8],Potency [9],Potency [10]
Nc1ncn[nH]1,inactive,inactive,inactive,inactive,inactive,inactive,inactive,inactive,inactive,inactive
CC(O)CN(CC(C)O)CC(C)O (stereo not given),inactive,inactive,inactive,inactive,inactive,inactive,inactive,inactive,inactive,inactive
O=[N+]([O-])c1ccc(Cl)c([N+](=O)[O-])c1,19.8 µM (active) and 24.5 µM (active),inactive,35.2 µM (active) and 24.5 µM (active),inactive,39.5 µM (active) and 17.4 µM (active),11.1 µM (active) and 12.3 µM (active),14 µM (active) and 17.4 µM (active),inactive,inactive,61.7 µM (active)
CC1(C)Cc2cccc(O)c2O1,inactive,inactive,inactive,inactive,inactive,inactive,inactive,inactive,inactive,inactive
COc1ccc(CO)cc1,inactive,inactive,inactive,inactive,inactive,inactive,inactive,inactive,inactive,inactive
CC(C)(O)C(=O)Nc1ccc([N+](=O)[O-])c(C(F)(F)F)c1,inactive,inactive,inactive,inactive,inactive,25.1 µM (active) and 17.9 µM (active),25.1 µM (active),inactive,inactive,inactive
C[C@]12CC[C@H]3[C@@H](CCC4=CC(=O)CC[C@@H]43)[C@@H]1CC[C@@H]2O,inactive,inactive,inactive,inactive,inactive,inactive,inactive,inactive,inactive,inactive
C[N+](C)(C)CC(=O)[O-],inactive,inactive,inactive,inactive,inactive,inactive,inactive,inactive,inactive,inactive
c1ccc2c(c1)Nc1ccccc1S2,inactive,inactive,inactive,inactive,inactive,11 µM (active) and 10.7 µM (active),13.8 µM (active) and 10.7 µM (active),inactive,inactive,inactive
CCOS(=O)(=O)OCC,inactive,inactive,inactive,inactive,inactive,inactive,inactive,inactive,inactive,inactive
CCOC(=O)c1ccccc1N,inactive,inactive and 43.6 µM (active),inactive and 54.9 µM (active),inactive and 43.6 µM (active),inactive,inactive,inactive,inactive,inactive,inactive and 49 µM (active)
O=NN1CCOCC1,inactive,inactive,inactive,inactive,inactive,inactive and 2.45 µM (active),inactive and 7.76 µM (active),inactive,inactive,inactive
Clc1cccc(C(Cl)(Cl)Cl)n1,inactive,inactive,54.5 µM (active),inactive,inactive,inactive,inactive,inactive,inactive,inactive
COC(=O)Nc1nc2ccccc2[nH]1,inactive,inactive,6.17 µM (active) and inactive,inactive,inactive,inactive,inactive,inactive,inactive,inactive
ClCC(Cl)CCl,inactive,inactive,inactive,inactive,inactive,inactive,inactive,inactive,inactive,inactive
CCCCOC(=O)COC(=O)c1ccccc1C(=O)OCCCC,inactive,inactive,inactive,inactive,inactive,inactive,inactive,inactive,inactive,inactive
O=C1Nc2ccc(Cl)cc2C(c2ccccc2)=NC1O (stereo not given),inactive,inactive,inactive,inactive,inactive,inactive,inactive,inactive,inactive,inactive
CCNc1nc(Cl)nc(NC(C)(C)C#N)n1,inactive,inactive,inactive,inactive,inactive,inactive,inactive,inactive,inactive,inactive

SMILES,Potency [1],Potency [2],Potency [3],Potency [4],Potency [5],Potency [6],Potency [7],Potency [8],Potency [9],Potency [10]
ClC(Cl)=C(Cl)C(Cl)=C(Cl)Cl,inactive,inactive,inactive,inactive,inactive,inactive,inactive,inactive,inactive,inactive
Clc1cccc(Cl)c1,inactive,inactive,inactive,inactive,inactive,inactive,inactive,inactive,inactive,inactive
Cl,inactive,inactive,inactive,inactive,inactive,inactive,inactive,inactive,inactive,inactive
ClC(Cl)(Cl)Br,inactive,inactive,inactive,inactive,inactive,inactive,inactive,inactive,inactive,inactive
NN=C(N)N,inactive,inactive,inactive,inactive,inactive,inactive,inactive,inactive,inactive,inactive
C[N+](C)(C)CC(=O)O,inactive,inactive,inactive,inactive,inactive,inactive,inactive,inactive,inactive,inactive
CCN(CC)C(=O)C(C)Oc1cccc2ccccc12 (stereo not given),inactive,inactive,inactive,inactive,inactive,inactive,inactive,inactive,43.6 µM (active),inactive
N#Cc1nn(-c2c(Cl)cc(C(F)(F)F)cc2Cl)c(N)c1S(=O)C(F)(F)F (stereo not given),inactive,inactive,inactive,inactive,inactive,19.6 µM (active),19.6 µM (active),inactive,inactive,inactive
[Cl-].[Cl-].[Cl-].[Fe+3],inactive,inactive,inactive,inactive,inactive,inactive,inactive,inactive,inactive,inactive
Cc1cc(Cl)ccc1N=CN(C)C,inactive,inactive,inactive,inactive,inactive,inactive,inactive,inactive,inactive,inactive
Clc1ccccc1-c1nnc(-c2ccccc2Cl)nn1,inactive,inactive,inactive,inactive,inactive,inactive,inactive,inactive,inactive,inactive
CCC/C=N/O,inactive,inactive,inactive,inactive,inactive,inactive,inactive,inactive,inactive,inactive
Nc1ccc2ccccc2c1,inactive,inactive,inactive,inactive,inactive,inactive,inactive,inactive,inactive,inactive
CCOP(=S)(OCC)SCn1c(=O)oc2cc(Cl)ccc21,inactive,inactive,inactive,inactive,inactive,26.3 µM (active) and 21.9 µM (active),26.3 µM (active) and 15.5 µM (active),inactive,inactive,inactive
CNC(=O)CSP(=S)(OC)OC,inactive,inactive,inactive,inactive,inactive,inactive,inactive,inactive,inactive,inactive
CC1CC(=O)O1 (stereo not given),inactive,inactive,inactive,inactive,inactive,inactive,inactive,inactive,inactive,inactive
O=C(O)c1nn(Cc2ccc(Cl)cc2Cl)c2ccccc12,inactive,inactive,inactive and 95.2 nM (active),inactive,inactive,inactive,inactive,inactive,inactive,inactive and 95.2 nM (active)
